Reference: PubChem BioAssay (NCI)
About 83,000 compounds went through this panel and 20% of them were active in at least one assay; those are over-represented in the sample as a whole.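 Single-dose data. Exposure time 48 hours. Values below 10 considered active.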 Active and inactive are the calls of the source.

System: SNB-75 CNS
Assay: NCI-60 one-dose screen, 48 h (100 = growth as untreated, 0 = no growth, -100 = all killed)
Details: 10 µM unless noted
Protocol: Growth inhibition of the SNB-75 human tumor cell line is measured as a screen for anti-cancer activity. Cells are grown in 96 well plates and exposed to the test compound for 48 hours. Compounds are tested at a single concentration, which is 10^-5 M for most compounds. The reported endpoint is percent growth (GI% or GIPRCNT), where numbers from 0 - 100% represent growth inhibition, and numbers from -100% - 0 represent cell death. For example, a value of 40 represents 60% growth inhibition. A value of 0 means no net growth occurred over the course of the experiment. A value of -40 indicates 40% of cells at the beginning of the experiment died by the end of the experiment. A value of -100 means all cells are dead at the end of the experiment.
NCI-60 Human Tumor Cell Lines Screen was performed using the standard one-dose NCI protocol, which is described in more detail at https://dtp.cancer.gov/discovery_development/nci-60/default.htm.
Compounds with GIPRCNT values below 10 were considered active. Activity score was based on GIPRCNT using the following formula: […]
Score is 0 for GIPRCNT values of 100 or above, 50 for GIPRCNT values of 0, and 100 for GIPRCNT values of -100.

| SMILES | growth |
| --- | --- |
| Clc1ccc2c(NCCCCNc3nc(N4CCOCC4)nc4ccccc34)ccnc2c1 | 79% (inactive) |
| CCOc1ccc(C(C)=O)cc1NC(=O)c1cccc(-c2nnn(CC)n2)c1 | 6.99% (active) |
| CCCCC[C@H]1C/C=C2/C(=O)C=C[C@@H]2C/C=C\CCCC(=O)O1 | -33.6% (active) |
| C#CC(F)(F)[C@]1(O)CC[C@H]2[C@@H]3CCC4=CC(=O)CCC4=C3[C@@H](c3ccc(C(C)=O)cc3)C[C@@]21C | 73.7% (inactive) |
| COc1ccc(/C=N/C2=C(C#N)C(c3ccc(N(C)C)cc3)c3ccc4ccccc4c3O2)cc1 (stereo not given) | -7.87% (active) |
| C=C(C)[C@@H]1CC[C@]2(C(=O)OC)CC[C@]3(C)[C@H](CC[C@@H]4[C@@]5(C)C/C(=C/c6ccc(OC)cc6)C(=O)C(C)(C)[C@@H]5CC[C@]43C)[C@@H]12 | 75.7% (inactive) |
| C=C1C(=O)O[C@H]2[C@H]1CC/C(C=Nc1ccc(C(F)(F)F)cc1N)=C\CC[C@@]1(C)O[C@@H]21 | 41.1% (inactive) |
| Cn1c(=O)c2c(nc3n(-c4ccc(Cl)cc4Cl)c(Sc4nc(-c5ccccc5)c(C#N)c(=O)[nH]4)cn23)n(C)c1=O | -5.62% (active) |
| COc1ccc(SC2c3ccc(C)cc3Oc3nc(N)c(C#N)c(N)c32)cc1 (stereo not given) | -45.5% (active) |
| Cc1cc(N2CCCC2)nc(NC2CCCC(Nc3ccnc4cc(Cl)ccc34)C2)n1 (stereo not given) | -68.6% (active) |
| CCCc1cc(=O)n2c(C(=O)Nc3ccc(F)cc3)c(C(=O)Nc3ccc(F)cc3)sc2n1 | -15.9% [30 µM] (active) |
| Nc1ccn(-c2ccc(Br)cc2)c(=O)n1 | 76.7% (inactive) |
| COc1ccc(-c2cc(=O)c3c(OC)c4ccoc4cc3o2)cc1 | 104% (inactive) |
| COc1ccc2c(c1)C(=O)/C(=C/c1cccnc1)CC2 | 91.6% (inactive) |
| COc1ccc(S(=O)(=O)N2CCCCC2)cc1NC(=O)c1[nH]c(C)c2c1CCCCC2=O | 5.25% (active) |
| CS(=O)(=O)c1ccc(-n2nc(-c3ccc(Br)cc3)c3ccccc3c2=O)cc1 | 70.5% (inactive) |
| CCc1nc(N)nc(N)c1C#CC(C)c1cc(-c2ccnc(C)c2)c2oc(C)nc2c1 (stereo not given) | -23.2% (active) |
| COc1ccc2c(c1)c(-c1nonc1-c1cn(C)c3ccccc13)cn2C | -6.82% (active) |
| Cn1ccnc1C(=O)/C=C/c1ccc(CC(=O)Nc2ccccc2)cc1 | 11.3% (inactive) |
| O=C(COc1cccc(/C=C2\COc3ccc(Cl)cc3C2=O)c1)c1ccc(Cl)cc1 | 67.8% (inactive) |

| SMILES | growth |
| --- | --- |
| CCOc1nc(-c2ccccc2)cc2c(O)c(C(=O)N/N=C/c3ccc(O)cc3O)[nH]c(=O)c12 | 59.6% (inactive) |
| COc1cc2c(cc1-c1c(C)noc1C)ncc1nc(C3CCOCC3)n([C@@H](C)COC(F)F)c12 | 28.7% (inactive) |
| O=S(=O)(Nc1ccc(Br)c(Cl)c1)c1ccc(-c2cnc(C3CC3)o2)cc1 | -5.71% (active) |
| O=S(=O)(Nc1ccc(OC(F)F)cc1)c1ccc(-c2cnc(C3CC3)o2)cc1 | 42.7% (inactive) |
| COc1ccc(/C=C/c2nc(-c3n[nH]c(=O)n3-c3ccccc3)c3ccccc3n2)cc1 | 81.7% (inactive) |
| COc1ccc(C2CC(c3ccc(Cl)cc3)=NN2/C=C2\SC(=S)N(NC(=O)Cc3ccccc3Nc3c(Cl)cccc3Cl)C2=O)cc1 (stereo not given) | 58.4% (inactive) |
| Cc1ccc2c(C(C[N+](=O)[O-])c3ccccc3)c(-c3ccccc3)[nH]c2c1 (stereo not given) | -6.93% [9.5 µM] (active) |
| O=Nc1c(O)c(Cl)cc2ccccc12 | 62% (inactive) |
| CCN(CC)c1ccc(-c2cc(-c3cc(OC)c(OC)c(OC)c3)nc(N3CCOCC3)c2C#N)cc1 | 29.8% (inactive) |
| Cn1c(NCCc2ccc(O)c(O)c2)nc2c1c(=O)n(Cc1ccc(Br)cc1)c(=O)n2C | 74.6% (inactive) |
| C#Cc1cccc(NC(=O)c2ccccc2NC(=O)CCl)c1 | 70.5% [8.25 µM] (inactive) |
| Nc1ccc(-c2cc3c(Nc4ccc(Oc5cccc(C(F)(F)F)c5)c(Cl)c4)ncnc3s2)cc1 | 78.1% (inactive) |
| CC1=NN(c2nc(-c3ccc(Cl)cc3)c(C#N)c(N3CCOCC3)n2)C(=O)C1 | 56.5% (inactive) |
| CC(O)CN1CC(O)=C(c2nc3ccccc3s2)C1=N (stereo not given) | 99.3% (inactive) |
| CC1=C(O)C(=O)C(C(C#N)(C#N)C(C#N)C#N)C1 (stereo not given) | 81.5% (inactive) |
| COc1cc(-c2nn(C)nc2-c2cc3ccccc3s2)cc(OC)c1OC | 48.1% (inactive) |
| CCN1CCC2(CC1)NC(=O)c1c(c3ccc(Cl)c(Cl)c3n1C)C2C#N (stereo not given) | 51.2% (inactive) |
| Cc1ccc2c(C(C[N+](=O)[O-])c3ccccc3F)c(-c3ccccc3)[nH]c2c1 (stereo not given) | 24.6% (inactive) |
| COC(=O)c1ccc(NC(=O)c2ccc(-c3cccc([N+](=O)[O-])c3)o2)cc1 | 82.4% (inactive) |
| CC/C=C\C[C@H]1C/C=C2/C(=O)C=C[C@H]2C/C=C\CCCC(=O)O1 | 38.6% (inactive) |
